hNpr1 antagonist: human Npr1 receptor antagonism | P16066 | Potency, µM (top dose mostly 46.3 µM), without a hit: top-dose activity change, negative = inhibition, actives largely listed as inhibitors | HEK293 hNpr1 GloSensor cGMP, ANP-stimulated luminescence | hit rate 1.6% among 76,000; calls by dose curve; further: nearly all actives have a fitted effect of over 60% in size
Target sequence (P16066 whole entry, looked up): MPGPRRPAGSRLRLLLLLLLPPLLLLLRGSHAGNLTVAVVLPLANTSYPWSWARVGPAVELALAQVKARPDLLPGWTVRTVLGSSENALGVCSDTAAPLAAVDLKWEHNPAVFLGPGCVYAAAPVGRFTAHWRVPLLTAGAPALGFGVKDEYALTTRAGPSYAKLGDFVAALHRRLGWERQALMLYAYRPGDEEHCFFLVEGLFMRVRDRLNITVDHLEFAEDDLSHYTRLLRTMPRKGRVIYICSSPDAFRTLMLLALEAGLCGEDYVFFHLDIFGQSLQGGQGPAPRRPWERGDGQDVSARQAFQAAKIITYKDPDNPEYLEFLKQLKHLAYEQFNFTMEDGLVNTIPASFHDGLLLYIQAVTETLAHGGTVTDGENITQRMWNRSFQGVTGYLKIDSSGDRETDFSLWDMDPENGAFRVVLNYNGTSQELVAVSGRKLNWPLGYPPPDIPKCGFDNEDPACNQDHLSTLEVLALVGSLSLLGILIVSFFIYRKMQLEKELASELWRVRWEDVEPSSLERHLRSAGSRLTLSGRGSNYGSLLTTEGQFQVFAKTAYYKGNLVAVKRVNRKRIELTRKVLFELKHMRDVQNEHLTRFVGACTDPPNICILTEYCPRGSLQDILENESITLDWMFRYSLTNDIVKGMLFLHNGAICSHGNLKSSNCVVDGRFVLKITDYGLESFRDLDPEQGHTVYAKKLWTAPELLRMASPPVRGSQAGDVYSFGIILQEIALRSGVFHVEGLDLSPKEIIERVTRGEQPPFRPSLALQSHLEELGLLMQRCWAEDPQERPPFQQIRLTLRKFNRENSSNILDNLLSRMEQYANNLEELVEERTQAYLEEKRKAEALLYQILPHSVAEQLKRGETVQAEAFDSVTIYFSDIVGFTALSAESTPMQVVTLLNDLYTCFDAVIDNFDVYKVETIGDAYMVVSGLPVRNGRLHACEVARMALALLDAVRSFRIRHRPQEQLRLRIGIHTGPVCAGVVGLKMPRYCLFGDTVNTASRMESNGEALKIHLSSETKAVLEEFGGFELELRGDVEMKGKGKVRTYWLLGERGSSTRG
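HEK293 cells stably expressing human Npr1 and cGMP GloSensor pGS-40F, loaded 2 h with 2% GloSensor reagent, given compound 30 min at room temperature. Luminescence read before and 20 min after 0.1 nM hNppA.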
GPT2 inh: inhibitors of human GPT2 alanine aminotransferase; Potency, µM (top dose mostly 57.7 µM), without a hit: top-dose activity change, negative = inhibition, most hits filed as inhibitors; Recombinant GPT2, coupled pyruvate oxidase/HRP Amplex Red fluorescence; hit rate 0.25% among 100,000; Q8TD30; further: nearly all actives have a fitted effect of over 60% in size
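GPT2 10ng/uL, a-KG 250uM, L-Ala 2mM, HEPES pH7.5 + 0.0001% Tween; 30 min RT. Then Amplex mix (PO/HRP/ThPP), 30 min RT dark, fluorescence. AOA 50uM used as positive control.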
HEK cytotox: kills HEK 293 cells; hit rate 6.6% among 94,000; HEK 293 viability, ATP luminescence (CellTiter-Glo), 48-72 h; AID 1345083; Potency, µM (titrated, usually from 115 µM), for inactives: at the top dose activity change, negative = cytotoxicity, most hits filed as inhibitors; further: nearly all actives have a fitted effect of over 60% in size
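HEK 293 cells at 250 cells/well were exposed to compounds by pintool transfer for 48 or 72 hr at 37 degree Celsius, 5% CO2. Viability was read as ATP-coupled luminescence with CellTiter-Glo after 10 min at room temperature.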
FLuc inh: inhibitors of firefly (Photinus pyralis) luciferase | P08659 | purified P. pyralis luciferase, luminescence, biochemical | Potency, µM (series often up to 115 µM), actives largely listed as inhibitors | hit rate 2.5% among 76,000; further: nearly all actives have a fitted effect of over 65% in size
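Cell-free enzyme assay, 10nM P. pyralis luciferase, luciferin and ATP each at 10uM. Inhibition profiled over a 6-point titration, read as luminescence.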
NIH3T3 tox: kills NIH 3T3 cells | Potency, µM (top dose mostly 96.7 µM), for inactives: at the top dose activity change, negative = cytotoxicity, most hits filed as inhibitors | NIH 3T3 viability, CellTiter-Glo ATP luminescence, 48-72 h | AID 1345082 | hit rate 4.3% among 94,000; further: nearly all actives have a fitted effect of over 55% in size
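NIH 3T3 cells at 400 cells/well received 23 nL of compound by pintool and were incubated 48 or 72 h at 37 °C. Viability was read as ATP-coupled CellTiter-Glo luminescence.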
Numbers without * were called inactive; i = inactive; ? = inconclusive; . = no result shown; [ ] = dose if it differs, or a comment. A selection: hits, their analogues and other compounds. The true share with any hit is near 10%. Unless noted, the call rests on the fitted dose curve; in most records, active means well fitted curve in the direction sought with a large enough effect; inconclusive means small, poorly fitted or top-dose-only effect, or another doubt; inactive means no such curve, though single readings can be large; an effect the other way counts as inactive or inconclusive. On the % scale 0 is the no-effect control and ±100 the full control effect; potency means the concentration at half of the fitted maximal effect.

SMILES | hNpr1 antagonist | GPT2 inh | HEK cytotox | FLuc inh | NIH3T3 tox
O=C(NCc1cccc(Cl)c1)c1nc2cccnc2n(C2CCCCC2)c1=O | . | i | ? | . | ?
CN(C)c1ccc(CN2CC[C@H](c3nc4cc(Cl)ccc4o3)C2)cc1 | ? | 2%[88.5 µM] | ? | ? | 112µM*
COc1ccc(C(=O)Nc2ccc3c(N4CCCCC4)ncnc3c2)cc1 | 1% | i | 40µM* | 25µM* | ?
Cc1cc(C)cc(-c2ccc(CN3C4CCC3CN(C(=O)Nc3ccccc3F)C4)cc2)c1 | . | 0% | ? | . | ?
Cc1cc(N2CCC3(CC2)C(C(=O)O)CC(=O)N3C)ccn1 (stereo not given) | 5% | ? | 3% | i | i
CCC(C)NC(=O)C(NC(=O)c1ccc2c(c1)OCO2)C1CCN(C(=O)c2ccccc2F)CC1 (stereo not given) | 0% | -19% | -19% | i | -16%
CNC(=O)c1cc(C)nc2onc(C3CCCN(C(=O)c4ccncc4)C3)c12 (stereo not given) | . | . | -14% | . | -21%
COc1ccc2ccc(OCc3nc(C(=O)N(C)CC(C)O)co3)cc2c1 (stereo not given) | ? | -29% | ? | i | ?
O=C(Cc1c(F)cccc1Cl)N1CCN(c2cc(-c3cccs3)[nH]n2)CC1 | -18% | i | ? | i | ?
Cc1ccccc1-c1nc(-c2c(C)noc2C)cc2cc(CN(C)C)oc12 | 4%[70.6 µM] | ? | ? | i | 28µM*
COc1ccc(CN2Cc3[nH]cnc3C[C@H]2C(=O)N2CCC(Cc3ccccc3)CC2)cc1 | -12% | 3% | 79µM* | i | 18µM*
COc1cccc(C(=O)N(C)Cc2cccc(C(F)(F)F)c2)c1 | 0%[70.6 µM] | -15%[88.5 µM] | 89µM* | i | ?
O=[N+]([O-])c1cccc(-c2noc([C@@H]3Cc4nc[nH]c4CN3Cc3ccc(F)cc3)n2)c1 | ? | -24%[88.5 µM] | 50µM* | i | ?
C[C@@H](NC(=O)C1CCOCC1)c1onc(-c2cccnc2)c1C(=O)O | -1%[70.6 µM] | 1%[88.5 µM] | -1%[172 µM] | i | -2%[138 µM]
CC1=C[C@@H](CN2CCN(c3ncccn3)CC2)[C@H](C(C)C)C[C@H]1Cc1nnc(COc2ccc(F)cc2)o1 | -25% | i | 25µM* | i | 40µM*
CCS(=O)(=O)N1C[C@@H](Oc2cccnc2)C[C@H]1C(=O)N1CCOCC1 | 0% | -20% | -2% | i | -15%
CN(Cc1ccc(F)cc1)C1CCCc2ccccc21 (stereo not given) | 1%[70.6 µM] | i | -10%[172 µM] | i | 2%[138 µM]
COc1ccc(CN2CCC3(CC2)C(=O)NCN3Cc2ccc(Cl)cc2)cc1 | -11% | 4% | 40µM* | i | ?
Cc1ccc(NC(=O)c2ccc3c(c2)N(C)C2CCCCCN2C3=O)cc1F (stereo not given) | 0% | -2% | 32µM* | i | ?
O=C1CC2(CCN(C(=O)c3ccc4c(c3)OCO4)CC2)Oc2cc(Cl)ccc21 | -8% | i | 45µM* | i | ?
Cc1ccc(-c2cccc(CN3CCCC3C(=O)NC3CCCCC3)c2)cc1Cl (stereo not given) | . | . | -25% | . | -23%
CCOCCn1cc(C2CCN(S(=O)(=O)c3ccc(CC)cc3)CC2)c2ccccc21 | -13% | 3% | ? | i | -29%
Cn1ncc2c(C(=O)NCc3ccc(C(F)(F)F)cc3)cc(-c3ccccc3C(F)(F)F)nc21 | . | . | 18µM* | . | ?
O=[S+]1([O-])NCC2(CCCN(Cc3ccc(C(F)(F)F)cc3)C2)Nc2ccccc21 (stereo not given) | -17% | ? | 32µM* | i | ?
Cc1nn2c(c1-c1ccccc1[S+](C)(=O)[O-])N(Cc1ccccc1F)CCC2 | -8%[70.6 µM] | i | ? | i | 32µM*
SMILES | hNpr1 antagonist | GPT2 inh | HEK cytotox | FLuc inh | NIH3T3 tox
CSCCNC(=O)C1CCN(c2nccc(Nc3ccccc3Cl)n2)CC1 | . | i | ? | . | 35µM*
Cc1ccccc1CN1Cc2nc(-c3ccc4c(c3)OCO4)ccc2OCC1=O | -21%[70.6 µM] | -3%[88.5 µM] | 35µM* | i | ?
CN(c1ccccc1)c1ccc2nnc(-c3cc(C(=O)N4CCCCC4)ccn3)n2n1 | 4%[70.6 µM] | -13%[88.5 µM] | ? | i | -95%[138 µM]
CN(C)c1ccc2ncc(Nc3cccc(C(F)(F)F)c3)n2n1 | 6%[70.6 µM] | i | ? | i | ?
Cc1ccc(CNC(=O)c2cc3n(n2)CC(c2ccc(Cl)cc2)OC3)cc1 (stereo not given) | ? | -1% | ? | i | ?
O=C(c1cccnc1)N1CCC(c2cc(-c3ccc(F)cc3)n[nH]2)CC1 | -15% | i | ? | i | ?
COc1ccc(CCN(Cc2ccccc2F)CC2(O)CCCNC2)cc1 (stereo not given) | -25% | -13% | 25µM* | i | 25µM*
O=S(=O)(c1ccccc1F)N1CC(c2nnc(-c3ccncc3)o2)C2(CCOCC2)C1 (stereo not given) | -13% | -15% | -16% | i | -15%
COc1ccccc1Nc1ncc2c(n1)CN(C(=O)c1cccc(O)c1)CCN2 | -26%[70.6 µM] | 4%[88.5 µM] | 100µM* | i | -3%[138 µM]
O=C(NCc1ccc(F)cc1F)C1CCN(C(=O)c2ncn3c2COC(c2ccccc2)C3)CC1 (stereo not given) | -10% | i | -2% | 35µM* | i
O=Cc1cccc(-c2ccc(C(=O)O)o2)c1 | . | 0%[88.5 µM] | i | . | i
O=C(NC1CCN(c2cc(-c3ccc(F)cc3)[nH]n2)CC1)c1c[nH]c2ccccc12 | 0% | -22% | ? | i | 32µM*
N#Cc1ccc2nc([C@H]3CCN(Cc4ccccn4)C3)[nH]c2c1 | 4%[70.6 µM] | -9%[88.5 µM] | 100µM* | ? | 63µM*
COc1ncccc1-c1nc2cc(C(=O)Nc3cccc(Cl)c3)ccc2o1 | . | 4% | 13µM* | . | -32%
COCCC1(NC(=O)c2ccccc2)CCN(S(=O)(=O)c2ccc(C#N)cc2)CC1 | 1% | -11% | -9% | i | ?
C[S+](=O)([O-])c1ccc(-c2ncc3c(n2)OCCN(Cc2ccc(F)cc2F)C3=O)cc1 | -10% | 2% | ? | i | -17%
O=C1CCN(C(=O)C2CCN(C(=O)c3ccc4ccccc4n3)CC2)CCCCCCN1 | 2% | i | i | i | 2%
Cc1nnc2ccc(N3CCN(S(=O)(=O)c4cccc(C(F)(F)F)c4)CC3)nn12 | . | . | -27% | . | ?
COc1ccccc1C(=O)N1CC(Oc2ccc3c(c2)OCO3)C1 | . | i | -10% | . | ?
Cn1ncc2c(C(=O)N3CCC(c4ccccc4)CC3)cc(-c3ccccc3C(F)(F)F)nc21 | . | . | 45µM* | . | 28µM*
COc1ccc(CN2CCOC[C@H]2c2ncc(-c3cccc(F)c3)[nH]2)cc1 | -22%[70.6 µM] | i | ? | i | ?
CC(C)(C)CC(=O)Nc1nc2c(s1)C[C@@H]1[C@](C)(CO)[C@H](O)CC[C@@]1(C)[C@@H]2CC(=O)Nc1ccccc1 | 5% | -6% | ? | i | ?
